From ChEMBL document CHEMBL3988442, “University of Dundee, Small-Polar-MMV Screening Library” (2021)
Values joined by “and” are separate entries in the source; they are usually repeats but may differ in a detail not shown here. Equal entries are not always repeated. The whole screen tested about 34,000 compounds, of which about 290 (0.85%) showed an effect of 50% or more. For the sample, strong results were picked, then their nearest neighbours and some compounds at random.

Tested on: Plasmodium falciparum
Test: Plasmodium falciparum sporozoite viability assay
Type: functional, organism-based
Parameters: scale not given: in the data most compounds retested in dose-response had high values

Row | Structure (SMILES) | Percent Effect | Percent Effect (10 mM as filed; unlikely as a test dose)
1 | CC(C)(C)n1ncc2c1CCCC2NCc1ccc2c(c1)OCCO2 (centres undefined) |  | 101% and 99.54%
2 | O=C(N[C@@H]1CN(Cc2ccc3cc[nH]c3c2)C[C@H]1O)c1cnccn1 | -1.172% | 
3 | OCC1CCCN1c1cc(NCc2ccccn2)ncn1 (centres undefined) |  | -21.68% and -23.27%
4 | CCC1CN(C(=O)c2ccc(O)cn2)CCC(=O)N1Cc1ccccc1 (centres undefined) |  | 75.08% and 82.46%
5 | CC(C)N1CCO[C@@H]2CN(C(=O)NCc3ccccc3)CC[C@@H]2C1.O=C(O)C(F)(F)F | 8.185% | 
6 | COc1ncnc(N(C)C)c1NC(=O)c1cscc1C | -11.09% | 
7 | CN(Cc1ccncc1)C1CC2(CCN(Cc3ccccn3)CC2)C1 | -12.29% | 
8 | CC(=O)N1CCOC(c2cc(N3CC(O)C3)nc(C)n2)C1 (centres undefined) | -19.49% | 
9 | CN(C)CCCn1cnc2cc(NC(=O)c3n[nH]c4c3CCC4)ccc21 |  | -35.39% and -25.92%
10 | Cc1cccnc1CNc1cc(N2CCCC2CO)ncn1 (centres undefined) | -13.57% | 
11 | c1cc(-c2cncnc2)cc(-c2ccn(CC3CCNC3)n2)c1 (centres undefined) |  | -11.99% and -9.692% and -21.27%
12 | COCC(=O)N1CCN(Cc2csc(-c3ncccn3)n2)CC1 |  | -31.63% and -33.22% and -17.89%
13 | O[C@H]1CN(c2nc(-c3ccccc3)no2)C[C@@H]1N1CCOCC1 |  | -27.06% and -32.72%
14 | Cc1noc(C)c1C(=O)N1C[C@@H]2CN(Cc3cccnc3)CCO[C@@H]2C1 | -15.82% | 
15 | O=C(CO)N1CCC(CCc2ccnc(Nc3cnccn3)c2)CC1 | -3.121% | 
16 | O=C(Cn1cc(Cl)cn1)Nc1ccc2c(c1)OCO2 |  | -26.57% and -36.31%
17 | Cc1ccc(CN2Cc3nccn3CC(Cn3cccn3)C2)s1.O=C(O)C(F)(F)F (centres undefined) | 14.89% | 
18 | Cn1cnc(S(=O)(=O)NCCCN2CCCCCC2=O)c1Cl | -2.417% | 
19 | Cc1noc(C)c1CC(=O)N1CCCC(n2ccnc2C)C1 (centres undefined) | -6.625% | 
20 | CC(CNC(=O)c1cc(N2CCNC2=O)ccc1F)c1ccccc1 (centres undefined) |  | 35.08% and 63.14%
21 | Cc1ccc(-n2nnc(C(=O)NCC(F)(F)F)c2C2CC2)cc1 | -7.493% | 
22 | CC/N=c1\nc(NCC)nc2n1C(O)(Nc1cc(C)ccc1C)CS2 (centres undefined) |  | -7.651% and -13.62%
23 | Cc1ccnc(NC(=O)CCNC(=O)c2ccccc2Cl)c1 |  | 67.45% and 43.1%

Row | Structure (SMILES) | Percent Effect | Percent Effect (10 mM as filed; unlikely as a test dose)
24 | Cn1ccc(C(=O)N2CCCC2c2[nH]ncc2C(N)=O)n1 (centres undefined) | 3.652% | 
25 | CC(NC(=O)c1cc(N2CCNC2=O)ccc1F)c1ccc(F)cc1 (centres undefined) |  | -9.982% and -2.184%
26 | CC(=O)NC1CCCN(C(=O)NCc2cccnc2N(C)C)C1 (centres undefined) | -28.43% | 
27 | CN1CCc2nc3cc(C(=O)NCc4cccs4)ccc3c(=O)n2CC1 | 0.8687% | 
28 | Cc1nccc([C@@H]2C[C@H]3CN(S(=O)(=O)c4ccccc4)C[C@H]3O2)n1 | -0.614% | 
29 | OC1CCN(c2ccc(CNc3nc4ccccc4s3)cc2F)CC1 |  | 62.02% and 41.95% and 71.05%
30 | O=C(NCCCO)c1cnc(-c2ccccc2)nc1O | -8.71% | 
31 | COc1cccc(-c2noc(C3CCN(Cc4cn(C)nc4C)C3)n2)c1 (centres undefined) |  | 82.7% and 74.22% and 69.73%
32 | CN1CCC(c2cccc(NCc3nccn3C)n2)CC1 |  | 4.151% and -3.748% and -15.94%
33 | CC(C)NC(=O)CC1CC2(CCN(CC3CC3)CC2)Oc2ccccc21.O=C(O)C(F)(F)F (centres undefined) | 11.82% | 
34 | CC(C)COCC1CN(Cc2ccco2)Cc2ncn(C)c21 (centres undefined) | 12.26% | 
35 | Cc1cnn(CC2CN(Cc3nc4ccccc4s3)CCO2)c1 (centres undefined) |  | 55.85% and 70.99% and 46.92%
36 | CCN(CC)CCCNc1nc(C)nc2c1CCN(C)C2.O=C(O)CC(O)(CC(=O)O)C(=O)O | 7.039% | 
37 | COc1ccc2c(c1)[C@@H](CCNC(C)=O)CC(C)(C)O2 | 3.641% | 
38 | Oc1nnc(-c2cccs2)c2sc(N3CCCCC3)nc12 |  | 6.59% and -1.953%
39 | COc1ccc(-c2cnc(N(C)C)nc2C2CN(C(C)=O)CCO2)cc1 (centres undefined) | 14.8% | 
40 | COc1ccccc1OCCC(=O)N1CCCCC1c1nccs1 (centres undefined) | -5.924% | 
41 | CCN(CC)CCCNCc1cc2cc(C)cc(C)c2[nH]c1=O | 11.75% | 
42 | CCOc1cc(/C=C/c2ncc(C(=O)O)s2)cc(Br)c1OC | 6.645% | 
43 | CC(=O)NC1CCCN(C(=O)Nc2cccnc2-n2cccn2)C1 (centres undefined) | -4.732% | 
44 | C[C@H](NS(C)(=O)=O)C(=O)NCc1cc(-c2ccco2)n[nH]1 | -6.52% | 
45 | CN(Cc1ccccc1)C(=O)CCNc1ncccc1C#N | -0.1304% | 
46 | Cc1cccc2sc(NC(=O)CN3CCCC4(CC3)CNC(=O)O4)nc12 (centres undefined) |  | 74.6% and 74.31%

Row | Structure (SMILES) | Percent Effect | Percent Effect (10 mM as filed; unlikely as a test dose)
47 | CCn1c(N)nc2cc(C(=O)NCCc3ccccc3F)cnc21 |  | 83.82% and 65.98%
48 | CSCCc1nc(C(C)C)nn1-c1ccncc1C |  | -19.09% and -18.73%
49 | Cc1cnn(CC2CN(Cc3nc4ccccc4o3)CCO2)c1 (centres undefined) | -0.5102% | 
50 | CNC(=O)N1CC[C@H]2N(C)CC[C@@]2(C(=O)N2CCOCC2)CC1.O=C(O)C(F)(F)F | 9.37% | 
51 | NC(=O)CN1CCCC(c2ccnc(Nc3ncccn3)c2)C1 (centres undefined) |  | 24.34% and 12.28% and 9.246%
52 | CC(=O)N1N=C(c2ccccc2)OC1C(=O)NCCc1ccc(O)cc1 (centres undefined) | 3.916% | 
53 | Cc1cnccc1CN1Cc2ccccc2O[C@]2(CC[C@H](CO)CC2)C1 | 13.72% | 
54 | Cc1ccc(NS(=O)(=O)c2cc3c(c(C(=O)O)c2)OCCO3)cc1F | 6.057% | 
55 | CCC(=O)N1CCCC1(C)c1nc(C)no1 (centres undefined) | 15.01% | 
56 | COC(=O)CCCNC(=O)N1CCc2c([nH]c3ccc(Cl)cc23)C1 |  | 80.07% and 78.06%
57 | c1ccc2sc(N3CCCC4(CCOC4)C3)nc2c1 (centres undefined) |  | -44.73% and -22.63% and -45.78%
58 | NC(=O)c1cc(C2CCCN(C(=O)CCc3ccncc3)C2)n[nH]1 (centres undefined) | -0.3069% | 
59 | CCc1nnc(CN2CCOC(Cn3cccn3)C2)o1 (centres undefined) | 11.86% | 
60 | Cn1cnc2c1CCN(Cc1nc(-c3ccco3)no1)C2 |  | 12.07% and 12.49%
61 | O=C(NCCc1ccccc1)N1CCCCC1C1OCCO1 (centres undefined) |  | -48% and -64.36%
62 | Cc1nccn1C1CCCN(C(=O)Cc2cn3ccccc3n2)C1 (centres undefined) | 3.916% | 
63 | COc1ccc(CN2C[C@@H]3OCCN(C)[C@@H]3C2)cc1.O=C(O)C(F)(F)F | -4.875% | 
64 | O=C(O)CCCNC(=O)N1CCc2c([nH]c3ccc(Cl)cc23)C1 |  | 31.15% and 28.91%
65 | c1ccc(-c2nc(CN3CCOC(Cn4cccn4)C3)cs2)cc1 (centres undefined) |  | -13.99% and -29.39%
66 | O=C(CCn1cc(Cl)cn1)Nc1ccc2c(c1)OCCO2 |  | 65.57% and 50.96%
67 | Cc1ncncc1C(=O)N1CCOC(C)(C(=O)NC2CCCC2)C1 (centres undefined) | 12.89% | 
68 | Fc1cccc(Cc2cncc(C3CCCN3C3CCOCC3)n2)c1 (centres undefined) | -10.3% | 
69 | Cc1nc(C)n(CC2CCCN(Cc3ccccc3C#N)C2)n1 (centres undefined) | 4.939% | 

Row | Structure (SMILES) | Percent Effect | Percent Effect (10 mM as filed; unlikely as a test dose)
70 | CN(CC(=O)NCC1CCCO1)Cc1nc2c(s1)CCCC2 (centres undefined) |  | 56.93% and 58.41%
71 | CC(C)(C)c1cn2nc(N3CCCC3Cn3cncn3)sc2n1 (centres undefined) |  | -5.183% and 4.187% and 0.2303%
72 | O[C@H]1CN(CCCOc2ccccc2F)CC[C@@]12CCCO2 | 14% | 
73 | CCc1cc(C(=O)N2CCc3nc4c(C)csc4c(=O)n3CC2)on1 | -3.013% | 
74 | Cc1cccc(CNC2CCCc3c2cnn3C)c1.Cl (centres undefined) | -1.28% | 
75 | CCc1n[nH]c(C(=O)NCCn2ccnc2C)c1C |  | -3953% and -3827%
76 | Cc1ccc(CNC(=O)NC(C)Cn2cccn2)cn1 (centres undefined) | 11.6% | 
77 | COc1cccc(OCC2CCCN(C(=O)c3cnc(C)nc3O)C2)c1 (centres undefined) | -6.706% | 
78 | O=C(C1=CCCC1)N1C[C@@H]2COC[C@]2(COc2ncccc2F)C1.O=C(O)C(F)(F)F | 10.29% | 
79 | COc1ccc(OCCc2cc(C3CNCCO3)nn2C)cc1 (centres undefined) | 0.06458% | 
80 | Cc1ccc(Nc2nccc(C3CCCN(CC(=O)N(C)C)C3)n2)nc1 (centres undefined) |  | 76.43% and 66.32% and 68.98%
81 | COCCN(C)C(=O)Nc1cc2c(cc1SC)OCCO2 |  | -20.76% and -19.13%
82 | c1csc(-c2nc(CN3CCOC(Cn4cncn4)C3)cs2)c1 (centres undefined) |  | 44.25% and 56.8% and 40.33%
83 | CN(C)CC1CN(Cc2nc(-c3ccccn3)no2)CCO1 (centres undefined) | 24.23% | 
84 | c1cnc(-c2nc(CN3CCC(c4ccn[nH]4)CC3)cs2)nc1 | 5.764% | 
85 | CC(=O)N1CCN(c2ccc3ccc(C(=O)NC4CCCC4)cn23)CC1 | -4.944% | 
86 | Cc1cnccc1-n1nc(C(C)C)nc1CS(C)(=O)=O |  | 82.57% and 75%
87 | Cc1ccc(NC(=O)CSCc2cccnc2)nc1 |  | -29.55% and -38.68%
88 | Cl.Clc1ccc(-c2ccc(C3CNCCO3)nc2)cc1 (centres undefined) |  | 88.25% and 80.55% and 85.69%
89 | Cc1nc(Nc2nccs2)cc(C2CCCN2)n1.Cl (centres undefined) | -7.871% | 
